# Several values for one entry are separate records, joined by “and”; a condition that tells them apart may be missing. Identical values can stand only once. This is part of a sample that, as a whole, favours compounds with a hit. Of some 83,000 tested, about 20% had one in any assay.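 Plates (96-well) were seeded with cells, treated with compound at one concentration, and incubated for 48 hours before percent growth was determined.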 Values without a mark were called inactive. Activity calls are given as the source filed them.
# Tested on: UO-31 renal
# Assay: NCI-60 one-dose screen, 48 h (100 = growth as untreated, 0 = no growth, -100 = all killed)
# Conditions: 10 µM unless noted
# Experimental: Growth inhibition of the UO-31 human tumor cell line is measured as a screen for anti-cancer activity. Cells are grown in 96 well plates and exposed to the test compound for 48 hours. Compounds are tested at a single concentration, which is 10^-5 M for most compounds. The reported endpoint is percent growth (GI% or GIPRCNT), where numbers from 0 - 100% represent growth inhibition, and numbers from -100% - 0 represent cell death. For example, a value of 40 represents 60% growth inhibition. A value of 0 means no net growth occurred over the course of the experiment. A value of -40 indicates 40% of cells at the beginning of the experiment died by the end of the experiment. A value of -100 means all cells are dead at the end of the experiment.
# NCI-60 Human Tumor Cell Lines Screen was performed using the standard one-dose NCI protocol, which is described in more detail at https://dtp.cancer.gov/discovery_development/nci-60/default.htm.
# Compounds with GIPRCNT values below 10 were considered active. Activity score was based on GIPRCNT using the following formula: […]
# Score is 0 for GIPRCNT values of 100 or above, 50 for GIPRCNT values of 0, and 100 for GIPRCNT values of -100.
row,Structure (SMILES),growth
1,Cc1ccc2cccc([N+](=O)[O-])c2n1,88.3% and 73.6%
2,CCCCNC(=O)c1ccccc1C,94.4%
3,CC(=O)Oc1cc(C(C)C)c(OCCN(C)C)cc1C,94.2% and 97.3%
4,CCCCCc1cc[n+](CC(=O)c2ccccc2)cc1,85.6% and 91.3%
5,CCn1c2ccc(N(C)C)cc2c2cc(N(C)C)ccc21,94.5%
6,O=C(O)c1cccc(Br)c1,68.5% and 88.8%
7,Cc1cc(=NO)cc(C)n1O,101%
8,CC(=O)Oc1ccc(C2(c3ccc(OC(C)=O)cc3)C(=O)Nc3ccccc32)cc1,81.9% and 85.4%
9,COc1ccc2oc3cc(NCCN(C)C)ccc3c(=O)c2c1,82.9% and 67.4%
10,CCNC1=CC(=O)c2ncccc2C1=O,48.4%
11,CC(C)(C)OC(=O)c1ccc(NCc2cc(O)ccc2O)cc1,-95.1% (active)
12,CC1=CC(=O)C=CC1=Nc1ccc(N(C)C)cc1,65.6% and 50.7%
13,CCOC(=N)c1ccc(C(=N)OCC)cc1,95.1%
14,COc1ccc(-n2[nH]c3c(cnc4ccccc43)c2=O)cc1,70.7%
15,COc1ccc(C(=O)C(O)c2ccc(OC)cc2)cc1 (stereo not given),89.1% and 90.7%
16,CCOC(=O)C1=C(C)NC(C)=C(C(=O)OCC)C1,98.9% and 90.4%
17,COc1ccc(/C=N/NC(N)=S)cc1,76.4%
18,O=C(Nc1ccccc1)OCC(CN1CCCCC1)OC(=O)Nc1ccccc1 (stereo not given),53.5% and 66.7%
19,N=C(N)N1CCc2ccccc2C1,82.8% and 86.8%
20,COc1cc2c(cc1O)C(=O)CCCC2,90.4%

row,Structure (SMILES),growth
1,O=[N+]([O-])c1cccc2ccc(N/N=C/c3ccccc3O)nc12,26.6% and 64.3%
2,Cc1c(O)nc(N)[nH]c1=O,82.9%
3,Cc1ccc(N)cc1S(=O)(=O)O,84.4% and 91.5%
4,Nc1c(Cl)cc2c(c1Br)C(=O)c1ccccc1C2=O,63.2%
5,COc1ccc(/C=C/C(=O)O)cc1OC,100% and 97.5%
6,CCOC(=O)c1ccc(N2C(=O)C(Cl)(c3ccccc3)C2c2ccco2)cc1 (stereo not given),70.8%
7,C/C(=C\c1ccccc1)C(O)C(=O)c1nc2ccc([N+](=O)[O-])cc2[nH]c1=O (stereo not given),74.4%
8,Oc1ccc(O)c(-c2ccccc2)c1,43.4%
9,OC1CCCN(Cc2ccccc2)C1 (stereo not given),88.5%
10,O=C(c1ccccc1)C1(Br)CCCCC1,82.2%
11,CC(=O)Oc1ccc(C(c2ccc(OC(C)=O)cc2)c2ccccn2)cc1,74.3% and 89.2%
12,Nc1ccccc1SC1CC(=O)N(c2ccc(I)cc2)C1=O (stereo not given),86.8%
13,Cc1cnc(N)s1,81.6%
14,O=C(N=C1C(=O)C2(CCCCC2)C2(N=C(c3ccccc3)OC2=O)C12CCCCC2)c1ccccc1 (stereo not given),58.5%
15,O=C1C2=C(Nc3cc(Cl)ccc3N2)OC1c1c[nH]c2ccc(COc3ccccc3)cc12 (stereo not given),51.2%
16,O=C1C(=O)c2ccccc2C(O)=C1CC=C(Cl)Cl,55% and 47.8%
17,OCc1cccc(F)c1,75.1%
18,Cc1cc(Cl)nc(Nc2ccccc2)n1,102%
19,NC(=O)Cc1nc(O)cc(=O)[nH]1,95.4%
20,CC1CC(O)CC(C)(C)C1.CC1CC(O)CC(C)(C)C1.CC1CC(O)CC(C)(C)C1.CC1CC(O)CC(C)(C)C1.[Ti] (stereo not given),79%

# Source: PubChem BioAssay (NCI)
